Source: PubChem
Compounds with a hit are over-represented: about 0.53% of the library has one in this group of screens.
PrP 5UTR inh: inhibition of PrP 5' UTR reporter expression | cell-based PrP 5' UTR mRNA reporter, plate reader | inhibition, % (test concentration not listed) | 340,000 tested, 0.35% active | AID 488862; in the data active = inhibition above about 52%
TcdB GH inh: TcdB glycohydrolase inhibition; TcdB glycohydrolase enzymatic assay, plate reader; 350,000 tested, 0.24% active; inhibition, % at 9.99 µM; P18177; in the data active = inhibition above about 10%
Y pestis TopoI: blocks Yersinia pestis topoisomerase I activity | Y. pestis Topo-I cleavage product accumulation, plate reader | activity, % at 10 µM | 360,000 tested, 0.064% active | AID 504884; in the data active = activity above about 50%, passing the limit was not always enough; inconclusive = no clear call, values can overlap the other calls
BioA inh-1: blocks M. tuberculosis BioA enzyme activity | purified M. tuberculosis BioA enzyme, plate reader | inhibition, % at 9.99 µM | 360,000 tested, 0.096% active | AID 602481; in the data active = inhibition above about 40%; inconclusive = no clear call, values can overlap the other calls
BioA inh-2: blocks M. tuberculosis BioA aminotransferase; shares compounds with BioA inh-1; purified BioA enzyme, plate reader, dose response; max activity, %; 310 tested, under 10 active; AID 651679;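 note: top concentration of the dilution series was 10 µM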
Target sequence (P9WQ81 whole entry, looked up): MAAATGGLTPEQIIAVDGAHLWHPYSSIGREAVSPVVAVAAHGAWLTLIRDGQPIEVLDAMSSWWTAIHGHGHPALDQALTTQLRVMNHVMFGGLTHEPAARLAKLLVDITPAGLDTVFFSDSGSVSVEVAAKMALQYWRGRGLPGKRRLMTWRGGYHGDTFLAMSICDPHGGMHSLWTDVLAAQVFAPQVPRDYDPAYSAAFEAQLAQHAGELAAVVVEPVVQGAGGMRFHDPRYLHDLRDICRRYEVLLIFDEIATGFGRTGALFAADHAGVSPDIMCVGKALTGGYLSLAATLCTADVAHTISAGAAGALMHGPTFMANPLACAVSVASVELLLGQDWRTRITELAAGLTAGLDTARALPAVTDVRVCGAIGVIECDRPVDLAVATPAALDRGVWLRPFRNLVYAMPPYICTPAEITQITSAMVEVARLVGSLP
HepG2 cytotox: kills HepG2 cells | 310 tested, under 10 active | shares compounds with BioA inh-1 | AID 651898 | HepG2 cytotoxicity, plate reader | max activity, %
NIH3T3 tox 5: cytotoxicity in NIH3T3 cells; activity change, negative = cytotoxicity, % at 26 µM; shares compounds with BioA inh-1; 310 tested, under 10 active; plate reader
Hits are given with their value. Unless noted, the rule behind the calls is not given here.

For COc1ccc(NC(=O)N(C)C[C@H]2Oc3ncc(C#CCC(C)C)cc3C(=O)N([C@H](C)CO)C[C@@H]2C)cc1 the results were TcdB GH inh inactive and BioA inh-1 inactive.
Screening COC(=O)c1sc(N)c(C(=O)OC)c1CSc1nnc(-c2ccccc2Cl)n1C returned Y pestis TopoI inactive, BioA inh-1 59, BioA inh-2 inactive, HepG2 cytotox inactive and NIH3T3 tox 5 inactive.
Cc1ccc(NCc2nnc(SCC(=O)N3CCc4ccccc43)n2C)cc1 was read as PrP 5UTR inh inactive, Y pestis TopoI inactive, BioA inh-1 47, BioA inh-2 inactive, HepG2 cytotox inactive and NIH3T3 tox 5 inactive.
`CC(C)C1(c2ccsc2)NC(=O)NC1=O` (configuration not stated) gave PrP 5UTR inh inactive, TcdB GH inh inactive and Y pestis TopoI inactive.
Cc1cc(C)cc(Nc2nc3c([nH]2)c(=O)n(C)c(=O)n3C)c1 was read as PrP 5UTR inh inactive, TcdB GH inh inactive, Y pestis TopoI inactive and BioA inh-1 inactive.
`CC(C)n1c(N2CCN(C(=O)c3cccs3)CC2)nc2ccccc21` gave PrP 5UTR inh inactive, Y pestis TopoI inactive, BioA inh-1 42, BioA inh-2 inactive, HepG2 cytotox inactive and NIH3T3 tox 5 inactive.
CCC(=O)N(C)C[C@@H]1Oc2cc(C#CC3CC3)ccc2S(=O)(=O)N([C@@H](C)CO)C[C@@H]1C was read as TcdB GH inh inactive and BioA inh-1 inactive.
`COC(=O)C[C@@H]1CC[C@@H]2[C@H](COC[C@@H](O)CN2C(=O)Nc2cccc(F)c2)O1` gave TcdB GH inh inactive, BioA inh-1 46, BioA inh-2 inactive, HepG2 cytotox inactive and NIH3T3 tox 5 inactive.
Screening O=c1[nH]c(N2CCN(Cc3ccc4c(c3)OCO4)CC2)nc2c1CCC2 returned PrP 5UTR inh inactive, Y pestis TopoI inactive, BioA inh-1 76, BioA inh-2 inactive, HepG2 cytotox inactive and NIH3T3 tox 5 inactive.
For COCCn1c(C)cc(C(=O)COC(=O)c2cccnc2SC)c1C the results were PrP 5UTR inh inactive, TcdB GH inh inactive and Y pestis TopoI inactive.
Screening COc1cc(-c2nc3ccccc3nc2-c2ccc(O)c(OC)c2)ccc1O returned PrP 5UTR inh inactive, TcdB GH inh inactive, Y pestis TopoI inactive, BioA inh-1 51, BioA inh-2 inactive, HepG2 cytotox inactive and NIH3T3 tox 5 inactive.
Screening CCCc1cc(=O)oc2c3c(cc(OCC(=O)NCCCn4ccnc4)c12)OC(C)(C)CC3 returned PrP 5UTR inh inactive, TcdB GH inh 11, Y pestis TopoI inactive, BioA inh-1 43, BioA inh-2 inactive, HepG2 cytotox inactive and NIH3T3 tox 5 inactive.
COc1ccc(C(=O)C2CCCN(C(=O)c3ccc(C(C)=O)s3)C2)c(C)c1 (configuration not stated) was read as PrP 5UTR inh inactive, TcdB GH inh inactive, Y pestis TopoI inactive, BioA inh-1 64, BioA inh-2 inactive, HepG2 cytotox inactive and NIH3T3 tox 5 inactive.
Screening COc1ccc(C(=O)C2CCCN(C(=O)c3ccnn3C)C2)c(C)c1 (configuration not stated) returned PrP 5UTR inh inactive, TcdB GH inh inactive, Y pestis TopoI inactive and BioA inh-1 inactive.
CO[C@@H]1CN(C)C(=O)c2ccc(NC(=O)C3CC3)cc2OC[C@@H](C)N(CCc2ccccc2)C[C@H]1C was read as TcdB GH inh inactive and BioA inh-1 inactive.
CC(CNC(=O)CCCn1ncn2c(cc3occc32)c1=O)c1ccccc1 (configuration not stated) was read as PrP 5UTR inh inactive, TcdB GH inh inactive, Y pestis TopoI inactive, BioA inh-1 67, BioA inh-2 inactive, HepG2 cytotox inactive and NIH3T3 tox 5 inactive.
For Cc1cc(C(=O)NC2CC(C)(C)Cc3c2cnn3-c2cccc(F)c2)nn1C (configuration not stated) the results were PrP 5UTR inh inactive, TcdB GH inh inactive, Y pestis TopoI inactive, BioA inh-1 69, BioA inh-2 inactive, HepG2 cytotox inactive and NIH3T3 tox 5 inactive.
For CN1c2ccc(-c3ccc(C#N)cc3)cc2[C@@H]2[C@@H](CCN2C(=O)CC2CC2)[C@H]1CO the results were TcdB GH inh inactive.
Screening CCNC(=O)C[C@@H]1CC[C@@H]2[C@H](COc3ccc(NC(=O)c4ccc5c(c4)OCO5)cc3C(=O)N2C)O1 returned TcdB GH inh inactive and BioA inh-1 inactive.
`CCCN1CCN(C(=O)C2CCN(c3nnc(C)c4c(C)n(-c5ccc(C)cc5)nc34)CC2)CC1` gave PrP 5UTR inh inactive, TcdB GH inh inactive, Y pestis TopoI inactive, BioA inh-1 41, BioA inh-2 inactive, HepG2 cytotox inactive and NIH3T3 tox 5 inactive.
`C[C@@H]1CN([C@H](C)CO)C(=O)c2cc(C#CCN(C)C)cnc2O[C@H]1CN(C)C(=O)c1cccc(F)c1` gave TcdB GH inh inactive and BioA inh-1 inactive.
Screening Cc1ccc(-c2nnc(N3CCN(C(=O)CSc4ncn[nH]4)CC3)c3ccccc23)cc1 returned PrP 5UTR inh inactive, Y pestis TopoI inactive, BioA inh-1 52, BioA inh-2 inactive, HepG2 cytotox inactive and NIH3T3 tox 5 inactive.
CC(=O)c1ccc(N2CCN(C(=O)Cc3cccs3)CC2)cc1 was read as PrP 5UTR inh inactive, Y pestis TopoI inactive, BioA inh-1 49, BioA inh-2 inactive, HepG2 cytotox inactive and NIH3T3 tox 5 inactive.
CO[C@H]1CC[C@H]2CCN(C)C(=O)C[C@@H](c3ccccc3)CN(C)C(=O)c3cccc(C#N)c3OC[C@H]1O2 was read as TcdB GH inh inactive and BioA inh-1 inactive.
O=C(Nc1ccc2c(c1)[C@H]1C[C@@H](CC(=O)N3CCOCC3)O[C@H](CO)[C@H]1O2)c1ccc2c(c1)OCO2 was read as BioA inh-1 inactive.
COc1ccc2c3c([nH]c2c1)[C@@H](CO)N(C(=O)c1cccnc1)CC31CCN(Cc2cccnc2)CC1 was read as TcdB GH inh inactive.
Screening Nc1cc(C(=O)O)ccc1Nc1ccccc1 returned PrP 5UTR inh inactive, Y pestis TopoI inactive, BioA inh-1 75, BioA inh-2 inactive, HepG2 cytotox inactive and NIH3T3 tox 5 inactive.
`CNC(=O)C[C@H]1CC[C@@H]2[C@H](COC[C@@H](O)CN2C(=O)Nc2ccc3c(c2)OCO3)O1` gave TcdB GH inh inactive, BioA inh-1 50, BioA inh-2 inactive, HepG2 cytotox inactive and NIH3T3 tox 5 inactive.
For O=C(C[C@H]1C=C[C@@H](NC(=O)c2cccc(F)c2)[C@@H](CO)O1)NCc1ccc(Oc2ccccc2)cc1 the results were TcdB GH inh inactive and BioA inh-1 inactive.
`COC(=O)C[C@H]1CC[C@H]2[C@@H](COC[C@H](O)CN2C(=O)Nc2ccccc2OC)O1` gave TcdB GH inh inactive and BioA inh-1 inactive.
Screening CC(=O)c1ccc(C(=O)N2CCCC(Nc3ccc(C(C)C)cc3)C2)s1 (configuration not stated) returned PrP 5UTR inh inactive, TcdB GH inh inactive, Y pestis TopoI inactive, BioA inh-1 67, BioA inh-2 inactive, HepG2 cytotox inactive and NIH3T3 tox 5 inactive.
For COc1ccc(Cn2ccc(=O)c(Cc3c(Cl)cccc3Cl)c2C)cc1 the results were PrP 5UTR inh inactive, Y pestis TopoI inactive, BioA inh-1 43, BioA inh-2 inactive, HepG2 cytotox inconclusive and NIH3T3 tox 5 inconclusive.
